Assay results reported in PubChem BioAssay (Tox21).
Inconclusive results are not listed. Calls of active or inactive are those of the source. Unless noted, calls follow the shape of the dose curve; as a rule, active = well fitted curve in the direction sought with a large enough effect in the repeat runs; inconclusive = weak or mixed curves; inactive = no such curve, though single readings can be large; an effect the other way counts as inactive or inconclusive.

How the values were obtained:
[1] = qHTS assay to identify small molecule antagonists of the constitutive androstane receptor (CAR) signaling pathway - cell viability counter screen (AID 1224837); also: nearly all actives have a fitted effect of over 45% in size; also: potency is read from the fitted curve at half-maximal effect
In short: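 CITCO at 50 nM final was added alongside compounds (15 concentrations) to double-stable hCAR/CYP2B6-2.2kb HepG2 cells. Following 23 hr at 37 C, cell viability was quantified by CellTiter-Fluor fluorescence intensity.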

[2] = molecular target: Nuclear receptor subfamily 1 group I member 3 (Homo sapiens) (UniProt Q14994); assay: qHTS assay to identify small molecule antagonists of the constitutive androstane receptor (CAR) signaling pathway (AID 1224838); also: nearly all actives have a fitted effect of over 40% in size; also: potency is read from the fitted curve at half-maximal effect
In short: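 Inhibition of CITCO-driven (50 nM final) CYP2B6 reporter expression is measured in HepG2 cells stably carrying hCAR. Fifteen compound concentrations are applied for 24 h at 37 C, followed by luciferase luminescence.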

[3] = molecular target: Nuclear receptor subfamily 1 group I member 3 (Homo sapiens) (UniProt Q14994); assay: qHTS assay to identify small molecule agonists of the constitutive androstane receptor (CAR) signaling pathway (AID 1224839); also: nearly all actives have a fitted effect of over 15% in size; also: potency is read from the fitted curve at half-maximal effect
In short: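 Luminescent ONE-Glo read-out after 24 hr, 37 C exposure of double-stable HepG2-CYP2B6-hCAR reporter cells to a 15-point compound series, in the presence of 0.75 uM PK11195 (final).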

[4] = qHTS assay to identify small molecule antagonists of the estrogen related receptor signaling pathway with the pleiotropic PPARgamma coactivator (PGC) from Tox21 10K library (AID 1224841; call rule not given here; also: actives are mostly falling curves and most rising ones were filed inactive; nearly all actives have a fitted effect of over 50% in size)
In short: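 One-Glo luminescence, measured after half an hour at room temperature, quantified reporter output of PGC/ERR cells. These had been plated at 2,000 per well, incubated 6 h, dosed with compounds in DMSO, then kept 18 h at 37 C.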

[5] = qHTS assay to identify small molecule agonists of the estrogen related receptor signaling pathway with the pleiotropic PPARgamma coactivator (PGC) from Tox21 10K library (AID 1224842); also: nearly all actives have a fitted effect of over 15% in size
In short: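 Luminescence from One-Glo (30 min, room temperature) measured after PGC/ERR cells had 18 h at 37 C with pinned compound (23 nL in DMSO). Cells had been seeded at 2,000 per well and pre-incubated 6 h.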

[6] = qHTS assay to identify small molecule antagonists of the estrogen related receptor (ERR) signaling pathway from Tox21 library (AID 1224848); also: nearly all actives have a fitted effect of over 50% in size
In short: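 Luciferase luminescence (ONE-Glo, 30 min room temperature) was the read-out. Cells of the NTP-supplied ERR line, 2,000 per well, were given 6 h at 37 C before compound addition in DMSO and 18 h exposure at 37 C.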

[7] = qHTS assay to identify small molecule agonists of the estrogen related receptor (ERR) signaling pathway from Tox21 library (AID 1224849; calls by dose curve; also: nearly all actives have a fitted effect of over 15% in size); conditions: ERR reporter cell line, ONE-Glo luciferase, 18 h; at 92.4 µM (top of the series) unless noted
In short: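 Luciferase activity in ERR pathway reporter cells served as the agonist readout; exposure lasted 18 h at 37 C, with ONE-Glo detection after 30 min at room temperature.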

[8] = qHTS RealTime-Glo MT Cell Viability Assay in HepG2 cells - 24 hour (AID 1224867); also: nearly all actives have a fitted effect of over 50% in size; also: potency is read from the fitted curve at half-maximal effect
In short: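 HepG2 cells (600/well) were dispensed with RealTime-Glo reagents, incubated 5 h at 37 °C, then treated with compounds in DMSO for up to 40 h. Nonlytic NanoLuc luminescence reflecting viable cells was read at each stated time point.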

[9] = qHTS RealTime-Glo MT Cell Viability Assay in HEK293 cells - 32 hour (AID 1224868); also: nearly all actives have a fitted effect of over 50% in size; also: potency is read from the fitted curve at half-maximal effect
In short: (§1)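 HEK293 cells seeded with NanoLuc/prosubstrate reagent, rested 5 h at 37 C, then dosed and kept at 37 C up to 40 h. Nonlytic real-time luminescence from viable cells read at 0, 8, 16, 24, 32 and 40 h.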

[10] = A CellTox Green Cytotoxicity Assay to monitor cytotoxicity in HEK293 cells - 0 hour (AID 1224869); also: nearly all actives have a fitted effect of over 50% in size; also: potency is read from the fitted curve at half-maximal effect
In short: (§2)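 Real-time, in one plate: 600 HEK293 cells/well with dead-cell DNA dye, pinned compound after 5 h, 37 C incubation over 40 h; viable cells give no appreciable fluorescence.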

[11] = qHTS RealTime-Glo MT Cell Viability Assay in HepG2 cells - 40 hour (AID 1224870); also: nearly all actives have a fitted effect of over 50% in size; also: potency is read from the fitted curve at half-maximal effect
In short: (§3)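 Real-time viability: cells seeded at 600 per well together with NanoLuc and cell-permeant prosubstrate, compounds added after 5 h incubation. Luminescence tracked at 0, 8, 16, 24, 32 and 40 h of exposure.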

[12] = qHTS assay to identify small molecule antagonists of the estrogen related receptor signaling pathway with the pleiotropic PPARgamma coactivator (PGC) from Tox21 10K library - cell viability counter screen (AID 1224840; active = well fitted cell-killing curve with a large enough effect in the repeat runs, not every such curve was filed as active; also: nearly all actives have a fitted effect of over 40% in size; also: potency is read from the fitted curve at half-maximal effect)
In short: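 Readout: fluorescence intensity from CellTiter-Fluor after 30 min at 37 C/5% CO2. Preceded by 17.5 h treatment of PGC/ERR cells with DMSO-dissolved compounds, added 6 h post-seeding.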

[13] = qHTS assay to identify small molecule agonists of the hypoxia (HIF-1) signaling pathway - cell viability counter screen (AID 1224844; calls by dose curve; also: nearly all actives have a fitted effect of over 50% in size)
In short: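 In this counter screen, HRE-bla ME-180 cell viability after 17 hrs of compound exposure at 37C was read by CellTiter-Glo luminescence, multiplexed with the beta-lactamase reporter measurement.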

[14] = qHTS assay to identify small molecule agonists of H2AX (AID 1224845; active = well fitted activation curve with a large enough effect in the signal ratio in the repeat runs, not every such curve was filed as active; the % refers to the signal ratio)
In short: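 Phospho-H2AX Ser139 measured by HTRF (ex 320 nm; em 665 and 620 nm) after 24 hr antibody incubation. Compounds, 15 concentrations, 0.76% DMSO, were applied to CHO-K1 cells for 3hr at 37C before lysis.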

[15] = qHTS assay to identify small molecule agonists of the hypoxia (HIF-1) signaling pathway (AID 1224846; active = well fitted activation curve with a large enough effect in the signal ratio in the repeat runs, not every such curve was filed as active; the % refers to the signal ratio)
In short: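 ME-180 HRE-bla reporter cells; compounds in DMSO, 17 h at 37C; read-out beta-lactamase via CCF4-AM FRET.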

[16] = qHTS assay to identify small molecule agonists of H2AX - cell viability counter screen (AID 1224847; calls by dose curve;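 also: wild-type CHO-K1 cells; top concentration of the series differs between compounds; nearly all actives have a fitted effect of over 30% in size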)
In short: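 Counter-screen for viability: CellTiter-Glo ATP luminescence read after 3 h compound treatment (15-point titration, 0.76% DMSO final) of CHO-K1 cells at 37C, with 30 min room-temperature reagent incubation.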

[17] = A CellTox Green Cytotoxicity Assay to monitor cytotoxicity in HEK293 cells - 40 hour (AID 1224871); also: nearly all actives have a fitted effect of over 45% in size
In short: as §2

[18] = qHTS RealTime-Glo MT Cell Viability Assay in HEK293 cells - 16 hour (AID 1224872); also: nearly all actives have a fitted effect of over 50% in size; also: potency is read from the fitted curve at half-maximal effect
In short: as §1

[19] = qHTS RealTime-Glo MT Cell Viability Assay in HepG2 cells - 8 hour (AID 1224873); also: nearly all actives have a fitted effect of over 55% in size
In short: as §3

[20] = molecular target: Thyrotropin receptor (Homo sapiens) (UniProt P16473); assay: qHTS assay to identify small molecule agonists of the thyroid stimulating hormone receptor (TSHR) signaling pathway (AID 1224843; calls by dose curve; also: nearly all actives have a fitted effect of over 45% in size)
In short: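 Agonist activity read as cAMP rise via d2/cryptate HTRF competition, 1 h room-temperature detection, in HEK293 cells expressing TSHR. Fifteen-point titrations, each run in triplicate, with a 30 min room-temperature incubation beforehand.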
% is scaled to controls: 0 for no effect and ±100 for the full control effect.

Chain of Nuclear receptor subfamily 1 group I member 3 (Homo sapiens) (Q14994 whole entry, looked up): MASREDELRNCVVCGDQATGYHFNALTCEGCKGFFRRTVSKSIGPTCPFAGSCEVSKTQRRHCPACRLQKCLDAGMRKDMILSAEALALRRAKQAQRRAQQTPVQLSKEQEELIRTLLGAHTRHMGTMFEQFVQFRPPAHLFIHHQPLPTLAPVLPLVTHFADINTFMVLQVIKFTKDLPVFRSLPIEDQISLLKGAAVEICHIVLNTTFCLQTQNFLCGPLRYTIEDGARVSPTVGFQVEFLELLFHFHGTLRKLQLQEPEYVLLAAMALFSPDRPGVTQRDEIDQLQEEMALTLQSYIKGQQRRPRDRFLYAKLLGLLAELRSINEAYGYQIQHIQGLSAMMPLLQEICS
Chain of Thyrotropin receptor (Homo sapiens) (P16473 whole entry, looked up): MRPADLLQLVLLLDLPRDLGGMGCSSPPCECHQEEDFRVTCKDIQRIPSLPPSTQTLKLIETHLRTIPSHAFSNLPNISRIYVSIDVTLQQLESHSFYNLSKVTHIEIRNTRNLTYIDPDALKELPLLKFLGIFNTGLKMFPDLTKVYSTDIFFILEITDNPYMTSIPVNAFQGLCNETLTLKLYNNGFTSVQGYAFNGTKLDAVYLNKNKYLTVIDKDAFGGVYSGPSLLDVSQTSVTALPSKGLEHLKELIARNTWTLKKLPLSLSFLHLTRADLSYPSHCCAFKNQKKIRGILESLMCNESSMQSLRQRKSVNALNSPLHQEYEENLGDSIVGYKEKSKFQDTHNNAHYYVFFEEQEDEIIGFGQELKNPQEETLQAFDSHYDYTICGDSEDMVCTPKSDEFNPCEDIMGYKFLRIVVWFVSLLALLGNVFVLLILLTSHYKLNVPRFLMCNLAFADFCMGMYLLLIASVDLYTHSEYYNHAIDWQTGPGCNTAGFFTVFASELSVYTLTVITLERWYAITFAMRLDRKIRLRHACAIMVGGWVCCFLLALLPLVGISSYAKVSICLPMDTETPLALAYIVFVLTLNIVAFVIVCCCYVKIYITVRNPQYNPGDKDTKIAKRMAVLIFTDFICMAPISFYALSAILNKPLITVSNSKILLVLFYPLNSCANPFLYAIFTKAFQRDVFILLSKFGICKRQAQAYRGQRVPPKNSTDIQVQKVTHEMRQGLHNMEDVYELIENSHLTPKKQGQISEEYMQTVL

O=C1OC2(c3ccccc31)c1ccc(O)c(Br)c1Oc1c2ccc(O)c1Br
active: Potency [10] 6.16 µM
inactive: Potency [1] | Potency [2] | Potency [3] | Potency [4] | Potency [5] | Potency [6] | activity change, positive = activation [7] -9.26% | Potency [8] | Potency [9] | Potency [11]

C/C(=N\[Si](C)(C)C)O[Si](C)(C)C
inactive: Potency [1] | Potency [2] | Potency [3] | Potency [12] | Potency [13] | Potency [14] | Potency [15] | Potency [16] | Potency [8] | Potency [9] | Potency [10] | Potency [11] | Potency [17] | Potency [18] | Potency [19]

Cc1ccc2sc3cccc(C)c3c2c1
inactive: Potency [1] | Potency [2] | Potency [12] | Potency [20] | Potency [13] | Potency [14] | Potency [15] | Potency [16] | Potency [8] | Potency [9] | Potency [10] | Potency [11] | Potency [17] | Potency [18] | Potency [19]

ClC(c1ccccc1)(c1ccccc1)c1ccccc1
inactive: Potency [1] | Potency [2] | Potency [12] | Potency [15] | Potency [16] | Potency [8] | Potency [9] | Potency [10] | Potency [11] | Potency [17] | Potency [19]
active: Potency [3] 21.7 µM

O=C(CCN1CCC(c2ccccc2)C1)c1ccc2c(c1)OCCO2 (stereo unspecified)
active: Potency [11] 21.3 µM
inactive: Potency [1] | Potency [2] | Potency [3] | Potency [12] | Potency [20] | Potency [10]

O=C1OCc2ccccc21
inactive: Potency [1] | Potency [2] | Potency [3] | Potency [12] | Potency [20] | Potency [14] | Potency [15] | Potency [16] | Potency [9] | Potency [10] | Potency [11] | Potency [17] | Potency [18] | Potency [19]

CC(=O)[C@]1(O)Cc2c(O)c3c(c(O)c2[C@@H](O[C@H]2C[C@H](N)[C@H](O)[C@H](C)O2)C1)C(=O)c1ccccc1C3=O
inactive: Potency [3] | Potency [16] | Potency [10]
active: Potency [1] 2.11 µM | Potency [2] 237 nM | Potency [12] 11.9 µM | Potency [8] 6.01 µM | Potency [9] 75.6 nM | Potency [18] 535 nM

Cc1ccc2nc(-c3ccc(N)cc3)sc2c1S(=O)(=O)O
inactive: Potency [1] | Potency [2] | Potency [12] | Potency [20] | Potency [13] | Potency [16] | Potency [9] | Potency [10] | Potency [11] | Potency [18] | Potency [19]

Cc1cccc(C)c1C
inactive: Potency [1] | Potency [2] | Potency [3] | Potency [12] | Potency [20] | Potency [13] | Potency [15] | Potency [16] | Potency [9] | Potency [10] | Potency [11] | Potency [19]
